Source: PubChem BioAssay (NCI)
“And” between values parts separate entries of the source, which are not always exact repeats. Equal entries are not always repeated. The panel holds about 83,000 compounds, 20% with a hit somewhere; the sample as a whole holds those more often.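 Growth was measured after 48 h exposure to one concentration of compound in 96-well plates. Values under 10 count as active.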 Unmarked numbers belong to inactive results. The source made the active and inactive calls.

Tested on: HL-60(TB) leukemia
Assay: NCI-60 one-dose screen, 48 h (100 = growth as untreated, 0 = no growth, -100 = all killed)
Conditions: 10 µM unless noted

Row | SMILES | growth
1 | Cn1cnc([N+](=O)[O-])c1Sc1ncnc2nc[nH]c12 | 73.5% and 91.7%
2 | Cc1ccc2c(c1)-c1cc(C)nn1-c1ccc(C#N)cc1O2 | 69.2%
3 | CC(C)n1cnc2c(=S)nc[nH]c21 | 141%
4 | COc1cc(/C=C/C(C)=O)ccc1O | 81% and 77.8%
5 | COc1ccc(Nc2ccnc(N3CCN(c4ccnc5cc(Cl)ccc45)CC3)n2)cc1 | -16.8% (active)
6 | Oc1ccc(Cn2cc3c(c2-c2ccccc2)CCc2cnoc2-3)cc1 | 93.8%
7 | COc1cc(/C=C2\Oc3cc(OCCCN4CCCC4)ccc3C2=O)cc(OC)c1 | 72.5%
8 | CCN1CCN(c2nc(NCCNc3ccnc4cc(Cl)ccc34)c3ccccc3n2)CC1 | -67.1% (active)
